The list is not random: actives were taken first. Their share in the collection is about 7.8%.
HCV inh – inhibitors of hepatitis C virus infection | Huh7.5.1 HCVcc-Cre infection, luciferase reporter, 44 h | Potency, µM (titrated, usually from 41.8 µM), without a hit: top-dose activity change, negative = inhibition, most hits filed as inhibitors | 3.4% of 340,000 active | AID 651820; active = well fitted inhibition curve with a large enough effect; inconclusive = small, poorly fitted or top-dose-only effect, or another doubt; inactive = no such curve, though single readings can be large or run the other way; also: potency is read from the fitted curve at half-maximal effect
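Cells (1,000/well) were plated 4 h before compound, then infected with HCVcc-Cre virus (~0.5 moi). After 44 h further culture, infection was read as luciferase luminescence following a 15 min substrate incubation at room temperature.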
LASV entry inh – blocks Lassa virus binding to or entry into cells; Potency, µM (titrated, usually from 37.9 µM), without a hit: at the highest dose activity change, negative = inhibition, hits mostly inhibitors; Lassa virus pseudotype entry inhibition, cell reporter; 1.2% of 300,000 active; AID 540256; calls by dose curve; tested in HEK293 cells; also: potency is read from the fitted curve at half-maximal effect; nearly all actives have a fitted effect of over 50% in size
MARV entry inh – blocks Marburg virus binding to or entry into cells | Marburg virus pseudotyped entry inhibition, cell reporter | Potency, µM (series often up to 37.8 µM), inactives show top-dose activity change, negative = inhibition, most hits filed as inhibitors | 1.8% of 300,000 active | AID 540276; calls by dose curve; tested in HEK293 cells; also: potency is read from the fitted curve at half-maximal effect
Vaccinia mCherry – vaccinia inhibition (mCherry reporter); Vaccinia virus mCherry reporter infection, fluorescence; Potency, µM (titrated, usually from 36.5 µM), for the others: at the highest dose activity change, negative = inhibition, hits mostly inhibitors; 0.63% of 310,000 active; calls by dose curve; tested in A549 cells; also: potency is read from the fitted curve at half-maximal effect; nearly all actives have a fitted effect of over 35% in size
VACV Venus inh – vaccinia inhibition (Venus reporter). Potency, µM (titrated, usually from 36.5 µM), without a hit: top-dose activity change, negative = inhibition, actives largely listed as inhibitors. Vaccinia virus Venus reporter expression, fluorescence. 0.46% of 330,000 active; calls by dose curve; tested in A549 cells; also: potency is read from the fitted curve at half-maximal effect; nearly all actives have a fitted effect of over 30% in size
HCMV antiviral – human cytomegalovirus inhibition; activity change, negative = inhibition, % at 57.5 µM; AID 1259415; HFF cells, HCMV-luciferase reporter, 72 h; active compounds read low; 4.5% of 410,000 active; in the data active = activity change below about -60%; inconclusive = no clear call, values can overlap the other calls; inactive = above about -39%
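Cell-based, HFFs, 1000 cells/well, 16 h 37C; cpds in DMSO + HCMV-luc, MOI 1 PFU/cell; 72 h 37C; OneGlo luminescence after 5 min RT; norm. to buffer vs Salinomycin 10uM.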
Starred values were filed as active, the others as inactive; i = inactive; ? = inconclusive; nt = no result shown; ! = not active in a repeat; [ ] = remark or other dose. % is scaled to controls: 0 for no effect and ±100 for the full control effect.

SMILES | HCV inh | LASV entry inh | MARV entry inh | Vaccinia mCherry | VACV Venus inh | HCMV antiviral
CC1CCN(c2ccccc2NC(=O)c2ccc(C#N)cc2F)CC1 | 10µM* | 28%[46.1 µM] | -1%[46.1 µM] | -6% | -12% | -27
CC(=O)c1ccc(OCc2cc(C(=O)N(C)CCOc3ccc(C)cc3)no2)cc1 | 13µM* | nt | nt | nt | nt | 92
Cc1cc(=O)c2ccc(C(F)(F)F)cc2[nH]1 | -5% | 8% | -15%[46.1 µM] | 5%[7.34 µM] | -7%[7.34 µM] | -6
CC1CC(C)CN(CCCNC(=O)c2ccc(CS(=O)(=O)Cc3ccccc3F)o2)C1 (centres undefined) | -1% | -2% | 2% | nt | -11% | -73*
C=CCn1c(SCC(=O)N2CC(=O)Nc3ccccc32)nc2scc(-c3cccs3)c2c1=O | ? | 15µM* | ? | nt | nt | -10
Cc1[nH]c2ccc(C(=O)NCCc3ccccc3Cl)cc2c1C | nt | -16%[46.1 µM] | nt | -2%[7.34 µM] | -2%[7.34 µM] | -28
O=C(NCc1nnc2n1CCN(Cc1ccc(C(F)(F)F)cc1)CC2)c1cccc(F)c1 | nt | nt | nt | -16% | -5% | nt
O=C(c1ccc(-c2ccc(Cl)cc2)o1)N1CCN(c2ccc([N+](=O)[O-])cc2Cl)CC1 | ? | ? | -1% | -13% | -21% | -80*
CS(=O)(=O)N1CCc2cc(-c3csc(NCC4CCCO4)n3)ccc21 (centres undefined) | -29% | -1% | -3% | i | 1% | 53
C=CCC1(CC=C)CCCN1C(=O)c1cc(COc2cccc(OC)c2)on1 | 14µM* | nt | nt | nt | nt | 0
CCN(CC)S(=O)(=O)c1ccc2c(c1)nc(CCC(=O)Nc1ccc3c(c1)OCO3)n2CC | -20% | 16% | ? | i | -10% | -68*
COc1ccccc1C1N(c2ccc(Cl)cc2)C(=O)C2CCCN21 (centres undefined) | -19% | ? | 4.6µM* | nt | nt | -75*
C=CCn1cc(-c2ccc(Cl)cc2)cc(C#N)c1=O | 14% | -5% | -9% | nt | -12% | -37
CCCc1nc2ccccc2c(C(=O)OCC(=O)Nc2ccc(S(=O)(=O)N3CCOCC3)cc2)c1CC | 8.9µM* | ? | ? | nt | nt | 30
CC1=CC[C@@H](COc2ccccc2)O[C@@]2(C1)C(=O)N(CC1CC1)c1ccccc12 | nt | nt | 20%[14.2 µM] | nt | nt | nt
CCO[C@H]1OC(C(=O)N2CCN(Cc3ccccc3)CC2)=C[C@@H](c2ccccc2)[C@@H]1CCCO | -23% | nt | nt | -14% | -3% | -15
O=c1cc(CO)oc(C(Nc2ccccn2)c2ccccc2Cl)c1O (centres undefined) | 2% | -15%[46.1 µM] | -16%[46.1 µM] | -12% | -22% | 6
COc1cccc(-c2nn(C)c3sc(C(=O)NCc4ccco4)cc23)c1 | 7.1µM* | ? | 8% | -14% | ? | 32
Cc1oc(-c2ccc(Cl)cc2)nc1CN1CCC(C(=O)NCCCN2CCOCC2)CC1 | 8.9µM* | ? | 13µM* | nt | nt | 96
COc1ccc(-c2nc(CSCC(=O)N3CCN(c4cccc(C)c4)C(C)C3)c(C)o2)cc1OC (centres undefined) | 10µM* | ? | ? | -13% | -25% | -18
Cn1c(SCC(=O)N2CC(=O)Nc3ccccc32)nc2ccccc2c1=O | 0% | nt | nt | nt | nt | -33
CS(=O)(=O)c1ccc(Nc2cc3c(cn2)cc(-c2ccccc2)n3Cc2ccccc2)cc1 | nt | nt | nt | nt | nt | -28
NC(=S)N/N=C\c1ccccc1OCc1ccccc1 | ? | -19% | ? | ? | 2.5µM* | -26
COc1ccc(C)cc1NC(=O)C1CCCN(S(=O)(=O)c2ccc3c(c2)oc(=O)n3C)C1 (centres undefined) | nt | 8%[46.1 µM] | -18%[46.1 µM] | 0% | -4% | -29
O=[N+]([O-])c1ccc2cccnc2c1 | nt | nt | nt | i | -1% | -20
SMILES | HCV inh | LASV entry inh | MARV entry inh | Vaccinia mCherry | VACV Venus inh | HCMV antiviral
COc1cc2c(cc1NC(=O)CN(C)Cc1ccc(OC)c(OC)c1)oc1ccccc12 | 3.5µM* | nt | 1% | nt | nt | -30
O=[N+]([O-])c1ccc2nc(NN=Cc3ccc(O)cc3)sc2c1 | 1% | -25%[46.1 µM] | ? | 3.2µM* | ? | -62*
O=C(O)c1ccccc1C(=O)Nc1ccc(-c2csc(-c3ccccc3)n2)cc1 | ? | 2% | ? | -8% | -24% | -10
CCOC(=O)CSc1nc(Cc2ccccc2)nc2ccccc12 | -21% | -2%[46.1 µM] | 4%[46.1 µM] | i | -10% | -66*
Nc1ncnc2oc(-c3ccoc3)c(-c3ccco3)c12 | nt | nt | nt | ? | -16% | nt
Cc1cc2oc(=O)cc(C)c2cc1NC(=O)CCC(=O)O | -25% | -9% | 18% | -16% | -8% | 5
Nc1c2c(nc3sc4c(c13)CCCCC4)CCCC2 | 22µM* | ? | ? | ? | 10µM* | -71*
CCCc1cnc(NCCNCC(O)COc2ccc(Cl)c(Cl)c2)nc1 (centres undefined) | ? | -28% | ? | ? | -16% | -98*
C=CCOC(=O)C1=C(C)NC(C)=C(C(=O)OCC=C)C1c1ccco1 | 11µM* | nt | -3% | nt | nt | -27
CNC(=O)OCc1nc(SSC(C)(C)C)n(C)c1COC(=O)NC | ? | ? | ? | -24% | ? | -76*
Cc1cc(Nc2cccc(Cl)c2)nc2ccc(NC(=O)c3cccnc3)cc12 | nt | -22%[46.1 µM] | nt | -11% | -29% | -98*
CCOC(=O)[C@@H]1CSCCS(=O)(=O)N1C(=O)[C@H](Cc1ccccc1)NC(=O)OC(C)(C)C | nt | nt | nt | nt | nt | -5
CSc1nc(-c2ccccc2)c(C#N)c(=O)[nH]1 | 5% | nt | nt | -13% | -2% | -24
COc1ccc(C(=O)Nc2ccc(/C(C)=N/NC(=O)c3ccccc3O)cc2)cc1OC | ? | 13% | 13µM* | i | -8% | -3
COc1cccc(-n2c(SC)nnc2C2CCN(Cc3cccc(OC)c3O)CC2)c1 | nt | nt | nt | -7% | 1% | nt
CCCc1nnc(NC(=O)Cc2coc3c(C)c(C)ccc23)s1 | nt | 3%[46.1 µM] | 3%[46.1 µM] | -10% | ? | 8
CC(C)(C)c1cc(C=C(C#N)C#N)cc(C(C)(C)C)c1O | ? | 0.41µM* | 2.1µM* | 1µM*! | ? | -100*
CCCCc1c(-c2cccc(F)c2)ncn1CCc1ccccc1OC | nt | nt | nt | -4% | ? | -61*
COc1ccc(-c2cc3ccc(O)c(CN4CCN(C)CC4)c3oc2=O)cc1OC | nt | 17%[46.1 µM] | nt | -15%[7.34 µM] | -8%[7.34 µM] | -7
O=C(Nc1cccc([N+](=O)[O-])c1)c1cc2ccccc2cc1O | 5.6µM* | nt | nt | ? | ? | -101*
Cc1ccc(CNC(=O)c2cccc(Nc3nc4ccccc4n4nnnc34)c2)cc1 | nt | ? | 1%[46.1 µM] | 6.3µM* | 7.9µM* | 10
COc1cc(N/N=C(\C)c2ccc(O)c(C)c2)nc(-c2ccccc2)n1 | ? | ? | ? | ? | -20% | -90*
CC1=CC(C)(C)N2C(=O)C3(C(C#N)=C(N)Oc4cc(C)oc(=O)c43)c3cc(C)cc1c32 (centres undefined) | -27% | -12% | -26% | nt | nt | 86
Cc1cccnc1-c1cccc2c1OC(CNC(=O)C(=O)c1ccccc1)C2 (centres undefined) | nt | nt | nt | -14% | -13% | nt
CCCC1=Nc2cc(C(=O)NCCCN3CCOCC3)ccc2Sc2ccccc21 | ? | nt | nt | nt | nt | -22
COC(=O)c1c(-c2ccc(C)cc2)csc1NC(=S)NC(=O)c1ccc(F)cc1 | 2% | 1% | 9% | i | -10% | 1
CCN(CC)CC(O)CN1CCCCc2nc(C)c(C)cc21 (centres undefined) | nt | nt | -8%[14.2 µM] | nt | nt | nt

From PubChem BioAssay
